The supplement of paper PMC13380429
Where a name gives a salt, the structure may show the parent alone.

Test system: Vero E6 infected with SARS-CoV-2
Assay: inhibition of SARS-CoV-2 cytopathic effect; higher = more antiviral protection, active = above 15
Conditions: 48 h

Measured: inhibition of SARS-CoV-2 cytopathic effect

COc1cc(Nc2ncc(F)c(Nc3ccc4c(n3)NC(=O)C(C)(C)O4)n2)cc(OC)c1OC
inactive: 1 nM -3.02% | 8.33 nM -0.43% | 100 nM -2.04% | 833.33 nM -4.61% | 10000 nM -4.19%

C=CCSCC1Nc2cc(Cl)c(S(N)(=O)=O)cc2S(=O)(=O)N1 (stereo not given) [althiazide]
inactive: 1 nM 0.54% | 8.33 nM 0.99% | 100 nM -0.07% | 833.33 nM -0.46% | 10000 nM 0.04%

OC[C@H]1OC(O)[C@H](O)[C@@H](O)[C@@H]1O (stereo not given in full) [dextrose]
inactive: 1 nM 0.5% | 8.33 nM -0.54% | 100 nM 0.12% | 833.33 nM -9.41% | 10000 nM -1.07%

O=C(c1ccccc1)C(O)c1ccccc1 (stereo not given) [benzoin]
inactive: 1 nM 0.3% | 8.33 nM 0.27% | 100 nM -1.79% | 833.33 nM 1.45% | 10000 nM 0.76%

O=C1Nc2ccccc2/C1=C1/Nc2ccccc2C1=O [indirubin]
inactive: 1 nM -0.6% | 8.33 nM -1.11% | 100 nM -0.33% | 833.33 nM 1.04% | 10000 nM 0.51%

CCCNS(=O)(=O)Nc1ncnc(OCCOc2ncc(Br)cn2)c1-c1ccc(Br)cc1 [macitentan]
inactive: 1 nM 0.7% | 8.33 nM -1.57% | 100 nM -0.9% | 833.33 nM 1.28% | 10000 nM 4.76%

NC(CO)C(=O)NNCc1ccc(O)c(O)c1O (stereo not given) [benserazide]
inactive: 1 nM -1.48% | 8.33 nM 3.19% | 100 nM 2.6% | 833.33 nM -3.13% | 10000 nM -4.67%

CC(C)(CO)CCCCCCC(C)(C)CO [gemcadiol]
inactive: 1 nM -2.86% | 8.33 nM -2.01% | 100 nM -1.65% | 833.33 nM -2.84% | 10000 nM -2.43%

CCCCOc1cc(CC2CNC(=O)N2)ccc1OC (stereo not given)
inactive: 1 nM -0.73% | 8.33 nM 1.6% | 100 nM -3.01% | 833.33 nM -0.63% | 10000 nM -1.88%

O=[N+]([O-])O[C@@H]1CO[C@H]2[C@@H]1OC[C@@H]2O [isosorbide-mononitrate]
inactive: 1 nM -2.43% | 8.33 nM -1.06% | 100 nM -1.7% | 833.33 nM 2.64% | 10000 nM 1.45%

NS(=O)(=O)c1cc2c(cc1C(F)(F)F)NC(Cc1ccccc1)NS2(=O)=O (stereo not given) [bendroflumethiazide]
inactive: 1 nM -0.89% | 8.33 nM -3.12% | 100 nM -0.42% | 833.33 nM -1.39% | 10000 nM 0.82%

COc1cccc2c1C(=O)c1c(O)c3c(c(O)c1C2=O)C[C@@](O)(C(=O)CO)C[C@@H]3O[C@H]1C[C@H](N)[C@@H](O)[C@H](C)O1 [Epirubicin Hydrochloride]
inactive: 1 nM 1.23% | 8.33 nM 1.09% | 100 nM 0.605% | 833.33 nM 1.46% | 10000 nM -4.63%

Cc1c(N)nc([C@H](CC(N)=O)NC[C@H](N)C(N)=O)nc1C(=O)N[C@H](C(=O)N[C@H](C)[C@@H](O)[C@H](C)C(=O)N[C@H](C(=O)NCCc1nc(-c2nc(C(=O)NCCCNCCCCN)cs2)cs1)[C@@H](C)O)[C@@H](O[C@@H]1O[C@@H](CO)[C@@H](O)[C@H](O)[C@@H]1O[C@@H]1O[C@H](CO)[C@@H](O)[C@H](OC(N)=O)[C@@H]1O)c1cnc[nH]1 [bleomycetin]
inactive: 1 nM 5.02% | 8.33 nM -0.49% | 100 nM -7.1% | 833.33 nM -8.93% | 10000 nM -22.7%

N#Cc1ccc(N2CCN(C(=O)COc3ccc4[nH]cc(CCN)c4c3)CC2)cc1 [donitriptan]
inactive: 1 nM -0.48% | 8.33 nM -0.51% | 100 nM 0.51% | 833.33 nM -0.87% | 10000 nM 1.77%

CS(=O)(=O)Nc1ccc(-c2coc3cc(OCc4cccc(C(=O)O)c4)ccc3c2=O)cc1
inactive: 1 nM -0.72% | 8.33 nM 1.73% | 100 nM -1.1% | 833.33 nM -0.83% | 10000 nM -0.08%

CC(=O)C1=C(O)[C@@H]2[C@H]3c4c[nH]c5cccc(c45)C[C@H]3C(C)(C)N2C1=O [cyclopiazonic-acid]
inactive: 1 nM 0.48% | 8.33 nM 0.86% | 100 nM 2% | 833.33 nM -0.85% | 10000 nM 14.2%

CCN1CCN(C(=O)N[C@@H](C(=O)N[C@@H]2C(=O)N3[C@@H]2SC(C)(C)[C@@H]3C(=O)O)c2ccccc2)C(=O)C1=O [piperacillin]
inactive: 1 nM -0.76% | 8.33 nM 0.86% | 100 nM -1.44% | 833.33 nM -0.01% | 10000 nM 0.01%
